In PubChem BioAssay (NCI):
The panel holds about 79,000 compounds, 15% with a hit somewhere; the sample as a whole holds those more often. Active and inactive are the calls of the source. Cut-off read from the data, not from the text of the source: active = growth inhibition above about 70%; inactive = the rest.

Tests used:
[1] = NCI Yeast Anticancer Drug Screen. Data for the rad50 strain (AID 155);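 note: 0% = growth of vehicle-only cultures of the same strain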; settings: S. cerevisiae rad50 strain growth inhibition; at 50.0 µM; active compounds read high
Method in brief: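 Inhibition values express reduced yeast growth in compound-treated cultures relative to vehicle-treated controls.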

[2] = NCI Yeast Anticancer Drug Screen. Data for the mec2-1 strain (AID 157); settings: S. cerevisiae mec2-1 strain, at 50.0 µM, active compounds read high
Method in brief: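 Test agents were screened against the mec2-1 yeast strain, with defined DNA repair or cell cycle alteration. Growth was scored as inhibition against vehicle-only controls.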

[3] = NCI Yeast Anticancer Drug Screen. Data for the sgs1 mgt1 strain (AID 161);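 note: 0% = growth of cultures given vehicle only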; settings: S. cerevisiae sgs1 mgt1 strain, at 50.0 µM, active compounds read high
Method in brief: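 Inhibition of yeast growth, normalised to vehicle-treated controls, is reported for a strain bearing genetic alterations in DNA damage repair.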

[4] = NCI Yeast Anticancer Drug Screen. Data for the cln2 rad14 strain (AID 165);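 note: 0% = growth equal to vehicle treated cultures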; settings: S. cerevisiae cln2 rad14 strain, at 50.0 µM, active compounds read high
Method in brief: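 Growth of compound-exposed yeast (cln2 rad14 genotype) measured and expressed as inhibition relative to vehicle.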

[5] = NCI Yeast Anticancer Drug Screen. Data for the bub3 strain (AID 167); settings: S. cerevisiae bub3 mutant strain, at 50.0 µM, active compounds read high
Method in brief: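 Steps: expose the mutant yeast strain to compound; grow alongside vehicle-treated cultures; measure growth; express inhibition against the vehicle cultures.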

[6] = NCI Yeast Anticancer Drug Screen. Data for the mlh1 rad18 strain (AID 175); settings: S. cerevisiae mlh1 rad18 strain growth inhibition; at 50.0 µM; active compounds read high
Method in brief: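 In this whole-cell yeast screen, a strain with altered DNA damage repair is challenged with compound, and its growth is measured against matched vehicle-treated controls.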

Measured: growth inhibition

NC(CO)C(O)C(O)C(O)CO (stereo not given)
inactive: [1] 6.8% | [2] 4.5% | [3] 3.35% | [4] 6.7% | [5] 2.35% | [6] -0.45%

COc1ccc(C(CC(=O)O)CC(=O)O)cc1[N+](=O)[O-]
inactive: [1] 0.75% | [2] -1.7% | [3] -2.1% | [4] -6.2% | [5] 15.9% | [6] 10.8%

Cc1nc2ccccc2c(=O)n1NC(=S)Nc1ccc(Cl)cc1
inactive: [1] 3.6% | [2] -31.2% | [3] 4.25% | [4] -23.6% | [5] -18.4% | [6] -14.9%

O=[N+]([O-])c1ccc(CS(=O)(=O)c2ccccc2)o1
inactive: [1] 21.4% | [2] -1.45% | [3] 24.5% | [4] -15.9% | [5] 1.15% | [6] 4.6%

COC(=O)C(C)OP(=O)(OC(C)C(=O)OC)OC(C)C(=O)OC (stereo not given)
inactive: [1] 0.4% | [2] -3.55% | [3] -4.75% | [4] -4.05% | [5] 15.1% | [6] 2.7%

Cc1ccc(/C=C2\CCCC(C(NO)c3ccc(C)cc3)C2=NO)cc1 (stereo not given)
inactive: [1] -10.9% | [2] -20.2% | [3] 3.1% | [4] 1.2% | [5] -6.6% | [6] -9.25%

Cc1cc(Cl)ccc1N1C(=O)C(=O)C(c2nc3ccccc3s2)C(=O)C1=O
inactive: [1] -4.1% | [2] 13.7% | [3] 17.9% | [4] -6.1% | [5] 2.2% | [6] 12.5%

COC(=O)c1nnn(-c2cccc(Cl)c2)c1C(=O)c1ccc(Cl)c(Cl)c1
inactive: [1] -6.55% | [2] 5.55% | [3] 7.5% | [4] -5.25% | [5] -8.9% | [6] 11.8%

CC(=O)OCCCC1CO1 (stereo not given)
inactive: [1] 14.9% | [2] -13.7% | [3] -1.4% | [4] 3.15% | [5] -14.2% | [6] 10.6%

O=C1NC(N(Cc2ccccc2)Cc2ccccc2)=NC1(c1ccccc1)c1ccccc1
inactive: [1] 16.2% | [2] 2.85% | [3] 23.2% | [4] 7.45% | [5] 5.9% | [6] 20.6%

O=C1c2ccccc2C(=O)c2cc(C[n+]3ccccc3C3OCCO3)ccc21
inactive: [1] 19% | [2] 7.2% | [3] 42.2% | [4] 15.8% | [5] -0.8% | [6] 2.55%

Cc1cc(C)c(CC#N)s1
inactive: [1] -25.2% | [2] -12.1% | [3] -1.65% | [4] -52.6% | [5] -15.4% | [6] -22.3%

Cc1cc2nc(CC(=O)c3cccnc3)c(=O)[nH]c2cc1C
inactive: [1] 0.9% | [2] 3.05% | [3] 12.4% | [4] 18.3% | [5] -8.05% | [6] 15.8%

O=c1oc2ccc3ccccc3c2c2c1CCCCC2
inactive: [1] -13.9% | [2] -4.05% | [3] -14.8% | [4] -22.1% | [5] -8.05% | [6] -26.5%

O=c1/c(=C/c2ccccc2O)sc2nc3ccccc3n12
inactive: [1] 9.65% | [2] -42.2% | [3] 18.9% | [4] 15% | [5] 10.4% | [6] 20.9%

O=Cc1ccc(O)cn1
inactive: [1] -0.65% | [2] 6.25% | [3] -4.4% | [4] -11.9% | [5] 1.75% | [6] -0.75%

O=S(=O)(OC12CCCCC1CN1CCCCC1C2)c1ccc(Br)cc1 (stereo not given)
inactive: [1] 14.6% | [2] 9.5% | [3] -4.1% | [4] -3.1% | [5] 3.7% | [6] 12.8%

Cc1nnc2n1N=C(c1ccc(-c3ccc([N+](=O)[O-])cc3)o1)CS2
inactive: [1] 10.7% | [2] 3.1% | [3] -1.75% | [4] 12.1% | [5] -25.8% | [6] 10.8%

O=C1CC[C@@H](S(=O)(=O)c2ccccc2)[C@@H](/C=C/c2ccccc2)O1
inactive: [1] -26.8% | [2] -1.75% | [3] 7.15% | [4] -12.8% | [5] -10.7% | [6] -6.7%

COc1ccc(OC)c(NC(C)=O)c1
inactive: [1] -30.4% | [2] -12.2% | [3] -16.3% | [4] -3.05% | [5] -24.4% | [6] -8.55%

C=C1C(O)CCC2(C)C1CCC1C2CCC2(C)C(C(C)CCCC(C)C)CCC12 (stereo not given)
inactive: [1] -5% | [2] -5.35% | [3] -3.1% | [4] -39.6% | [5] -4.4% | [6] -2.45%

O=C1CC2(CCN(Cc3ccccc3)CC2)C(=O)N1N1CCCCC1
inactive: [1] 50.9% | [2] 33.3% | [3] 57.8% | [4] 41.9% | [5] 43.8% | [6] 50.4%

CC(NC(=O)c1ccc(C(C[N+](=O)[O-])SCCC(=O)O)cc1)C(=O)O (stereo not given)
inactive: [1] 18.9% | [2] 7.2% | [3] 26.2% | [4] 5.55% | [5] -15.9% | [6] 1.2%

CC(C)OC(=S)Nc1ccc(Cl)c(COC(C)(C)C)c1
inactive: [1] -5.8% | [2] -16.2% | [3] -4.65% | [4] 7.6% | [5] -10.1% | [6] -7.4%

CCCCC(CCc1ccccc1)C(=O)NCC (stereo not given)
inactive: [1] -5.1% | [2] -11.6% | [3] -18.4% | [4] -11% | [5] -12.3% | [6] 5.1%

O=C1C=C(Nc2ccc3ccccc3c2[N+](=O)[O-])c2ccccc2C1=O
inactive: [1] 27.2% | [2] 17.4% | [3] 8.05% | [4] -16.4% | [5] 23.2% | [6] 7.1%

COC(=O)N1C(C#N)=CCc2ccccc21
inactive: [1] 26.4% | [2] 31.2% | [3] 16.9% | [4] -6.25% | [5] 3.8% | [6] 5.65%

COC(=O)CNc1cccc([N+](=O)[O-])c1
inactive: [1] -3.45% | [2] 5.15% | [3] -3.65% | [4] -14.7% | [5] -11.3% | [6] -19.2%

CCn1c2ccc(C(=O)CCCN(C)C)cc2c2cc(C(=O)CCCN(C)C)ccc21
inactive: [1] 5.15% | [2] -33.3% | [3] 8.5% | [4] 4.05% | [5] 14.2% | [6] -21.9%

O/N=C/c1ncccc1C1OCCO1
inactive: [1] 9.45% | [2] -0.55% | [3] -2.35% | [4] 9.8% | [5] -6.7% | [6] 14.7%

O=Cc1ccccc1[N+](=O)[O-]
inactive: [1] 18.9% | [2] -8.35% | [3] 15% | [4] 14.2% | [5] 6.75% | [6] 17.9%

NC1CSc2ccccc2NC1=O (stereo not given)
inactive: [1] 20.5% | [2] 31.9% | [3] 7.8% | [4] 9.8% | [5] 22.8% | [6] 33%

N#Cc1nc(CC(=O)c2ccccc2Cl)c(CC(=O)c2ccccc2Cl)nc1C#N
inactive: [1] 22.4% | [2] 20.1% | [3] 5.6% | [4] 25.4% | [5] 13.4% | [6] 19.4%

O=[N+]([O-])c1c(O)c2nonc2c2nn(-c3ccccc3)nc12
inactive: [1] 1.7% | [2] 15% | [3] 55.4% | [4] 25.8% | [5] -15.7% | [6] -15.4%

O=C(O)/C=C\C(=O)Nc1ccc(N=Nc2ccccc2)cc1
inactive: [1] -34.6% | [2] -39.9% | [3] -7.95% | [4] -3.65% | [5] -18.8% | [6] -2.9%

CCc1nc(N)nc(N)c1-c1ccc2c(c1)nnn2CCc1ccccc1
inactive: [1] 11.2% | [2] 0.1% | [3] 3.6% | [4] 10.7% | [5] 5.05% | [6] 16.1%

Cc1ccc(S(=O)(=O)N/N=C2\CC[C@H]3[C@@H]4CC=C5C[C@@H](O)CC[C@]5(C)[C@H]4CC[C@]23C)cc1
active: [1] 95.3% | [2] 95.3% | [3] 76.3% | [4] 97% | [5] 90.6% | [6] 96%

Cc1ccc(S(=O)(=O)CCOC(=O)Nc2ccccc2)cc1
inactive: [1] 2.5% | [2] 12.6% | [3] 1.7% | [4] -12.4% | [5] -14.6% | [6] 11.5%

CCc1c(COC(=O)NC)c(COC(=O)NC)cc2c1[nH]c1ccccc12
inactive: [1] -16.6% | [2] -1.95% | [3] -2.95% | [4] -16.4% | [5] -41% | [6] -14.6%

O=C(c1ccccc1)c1ccc2ccc(F)cc2c1C(=O)O
inactive: [1] -4% | [2] 17.9% | [3] 2.05% | [4] -17.9% | [5] 16.6% | [6] -7.7%
